# PubChem BioAssay AID463173 (ICCB-Longwood Screening Facility, Harvard Medical School, 2010)
# Out of some 52,000 compounds screened, about 4,300 (8.3%) were called active. This is one part of a sample in which actives are shown more often than they occur. Unmarked numbers belong to inactive results. Rule as the data show it: active = survival mostly below about 52% (no sharp cut-off); inactive = mostly above about 56%.
# Tested on: DeltatarO mutant
# Assay: S. aureus survival, RN4220 and DeltatarO strains – OD600, teichoic acid synthesis inhibitors, primary screen (AID 463173)
# Settings: S. aureus RN4220 wild type/DeltatarO growth, OD600, 18 h, hits give low values, screened at 18.75 µg/mL (by protocol)
row,Compound,survival
1,CCOc1ccc(C2c3c(-c4ccccc4O)n[nH]c3C(=O)N2Cc2ccncc2)cc1 (configuration not stated),68%
2,O=C(NC1CCCCC1)c1cccs1,107%
3,COc1ccc(-n2c(=O)c3c4c(sc3n(Cc3cc(C)ccc3C)c2=O)CN(C(C)=O)CC4)c(OC)c1,93%
4,Cc1ccc(-n2c(C)cc(/C=C3\SC(=O)NC3=O)c2C)cc1,95%
5,COc1ccc(CNC(=O)c2ccc3c(c2)CCN3S(=O)(=O)c2ccccc2)cc1,36% (active)
6,Cc1cccc(NC(=O)CN2C(=O)CSc3ccc(S(=O)(=O)N4CCCC4)cc32)c1C,92%
7,COc1ccc(-n2cc(C(=O)NCCc3ccc(C)cc3)c3ccccc3c2=O)cc1,53%
8,COc1ccc(NC(=O)C2(c3cccs3)CCOCC2)cc1Cl,91%
9,COc1ccc(NC(=O)CSc2nc(C)cc(C)c2C(=O)Nc2ccccc2OC)cc1,51%
10,C=Cc1ccc(CN2C(=O)N(c3ccc(CC)cc3)S(=O)(=O)c3ccccc32)cc1,6% (active)
11,CC(C)Oc1ccc(CNC(=O)c2ccc3nc(SCc4ccc(F)cc4)n(C)c3c2)cc1,101%
12,CCn1cc(C(=O)N2CCN(c3ccccc3F)CC2)c(=O)c2cc(S(=O)(=O)N(C)C)ccc21,122%
13,COC(=O)c1ccc([C@H]2Nc3ccc(S(=O)(=O)Nc4ccc(C)cc4)cc3[C@H]3C=CC[C@H]32)cc1,60%
14,CCOc1ccc(NC(=O)CSc2nc3nc(C)c(Cc4ccccc4)c(C)n3n2)cc1,89%
15,Cc1cccc(-c2nc3c4ccccc4nc(NCc4ccc(Cl)cc4)n3n2)c1,44% (active)
16,Cc1cccc(NC(=O)Cn2cc(C(=O)c3ccco3)c3ccccc32)c1C,55%
17,Cc1c(C(=O)Nc2ccc(Br)cc2F)oc2ccc(S(=O)(=O)N3CCC4(CC3)OCCO4)cc12,81%
18,CCOc1ccc(S(=O)(=O)N(CC(=O)NCCc2ccc(OC)cc2)c2ccccc2)cc1,92%
19,COc1ccc(NC(=O)CC2C(=O)N(c3ccc(C)cc3)C(=O)N2CCc2ccccc2)cc1 (configuration not stated),62%
20,COc1cc(OC)cc(C(=O)Nc2ccc3nc(N4CCC(C)CC4)cc(C)c3c2)c1,51%
21,COc1ccc(CC(=O)Nc2cc(-c3cn4cccnc4n3)ccc2OC)cc1,91%
22,O=S1(=O)c2ccccc2N(Cc2ccccc2F)c2ccccc21,92%

row,Compound,survival
1,CCCc1nn2c(=O)cc(COC(=O)c3ccco3)nc2s1,77%
2,CC(C)C(=O)Nc1cccc(-c2nc3ccccc3o2)c1,112%
3,CN(C)c1ccc(C(C(=O)NCC2CCCO2)N(C(=O)Cn2nnc3ccccc32)c2ccc3c(c2)OCO3)cc1 (configuration not stated),90%
4,COC(=O)Cn1c(C2CC(=O)N(c3c(C)cccc3C)C2)nc2ccccc21 (configuration not stated),58%
5,CCCCNc1ccc(-c2nc(-c3ccco3)no2)cc1[N+](=O)[O-],57%
6,Cc1nnc(SCC(=O)O)o1,75%
7,O=C(CSc1nc2ncccc2o1)Nc1cccc(C(F)(F)F)c1,-1% (active)
8,Cc1ccc(NC(=O)c2ccc(Br)cc2)c(C(=O)c2ccccc2)c1,-2% (active)
9,Cc1cc(C)c(NC(=O)C(C)n2c(=O)cc(C)c3c(C)nn(-c4ccccc4)c32)c(C)c1 (configuration not stated),81%
10,CCOC(=O)c1cc2c(=O)n3ccccc3nc2n(CC2CCCO2)c1=NC(=O)c1ccc(F)cc1 (configuration not stated),54%
11,O=C(COc1cccc(-n2cnnn2)c1)NC1CCCCC1,83%
12,Cc1ccc2c(CC(=O)N(Cc3ccc(Cl)cc3)Cc3ccco3)coc2c1,99%
13,CCOC(=O)c1nnc2c(-c3ccc(Cl)cc3)c(C)nn2c1C,49%
14,Cc1ccc(NC(=O)CSc2nc3ccccc3nc2Cc2ccccc2F)cc1F,107%
15,Cc1oc(-c2cccc(Cl)c2)nc1CN1CCC(C(=O)NC(C)c2ccccc2)CC1 (configuration not stated),85%
16,COc1cccc(CNC(=O)c2cc(S(=O)(=O)N3CCCCCC3)cn2C)c1,82%
17,COc1ccccc1C(=O)Nc1ccc(S(=O)(=O)Nc2nc(C)cc(C)n2)cc1,61%
18,CCC(C)Nc1ncnc2c1cnn2-c1ccc(F)cc1 (configuration not stated),72%
19,Cc1cc(NC(=O)C2CCC(CNS(=O)(=O)c3ccc(Br)s3)CC2)ccc1Br (configuration not stated),93%
20,COc1ccc(C(=O)NCC(c2ccc3c(c2)OCO3)N2CCN(C)CC2)cc1 (configuration not stated),47% (active)
21,COc1nc(-c2ccc(C)cc2)ccc1-c1noc(-c2ccc(C(C)(C)C)cc2)n1,47%
22,CCOc1ccc(-n2c(=O)c3c(C)c(C)sc3n(Cc3ccccc3C)c2=O)cc1,85%

row,Compound,survival
1,COc1cccc(-c2cc(C(=O)NCc3ccccc3)no2)c1,45% (active)
2,O=C(NC1CCCCC1)c1ccc(CSc2nc3cccnc3n2Cc2ccccc2F)cc1,93%
3,CC(C)(C)OC(=O)N1CCC(c2c(C(=O)N3CCN(c4ncccn4)CC3)cnn2-c2ccc(F)cc2)CC1,17% (active)
4,CCOC(=O)C(C)ON1C(=O)c2ccccc2C1=O (configuration not stated),86%
5,Cc1ccccc1Nc1c(-c2ccc(Cl)cc2)nc2c(C)cccn12,69%
6,COc1ccc(-n2ccnc(NCc3ccccc3Cl)c2=O)cc1OC,81%
7,CCOc1ccc(CCNC(c2cccc(Cl)c2)c2nnc(-c3ccccc3)o2)cc1OCC (configuration not stated),95%
8,CCn1cc2c(n1)-c1c(oc(C(=O)Nc3cccc(C)c3C)c1C)CC2,95%
9,Cc1ccc2nc(-c3cccc(NC(=O)CSc4ccc(Cl)cc4)c3)oc2c1,56%
10,CCc1ccc(C2NC(=O)c3[nH]nc(-c4cccc(OC)c4)c32)cc1 (configuration not stated),54%
11,Cc1ccc(-n2c(=O)c3c(c4cc(C)ccc4n3C)n(CC(=O)Nc3cc(C)cc(C)c3)c2=O)cc1,105%
12,Cc1ccc(-n2c(SCc3nc(-c4ccc(Cl)cc4)no3)nnc2-c2ccncc2)cc1,37% (active)
13,Cc1ccc(Cn2c(SCC(=O)NCc3ccccc3Cl)nc3ccsc3c2=O)cc1,-5% (active)
14,COc1cc(C(=O)N2CCN(CCc3ccccn3)CC2)cc(OC)c1OC,66%
15,Cc1ccc(C)c(NC(=O)CSc2nnc(C)n3c2cc2occc23)c1,66%
16,Oc1ccc(-c2nnc(SCc3ccc(Cl)cc3)o2)cc1,89%
17,N#Cc1nc(COc2ccccc2Cl)oc1NCCc1ccccc1,48%
18,Cc1cc(C)c2oc(-c3ccc(Cl)c(NC(=O)c4cccs4)c3)nc2c1,55% (active)
19,CN1CCN(S(=O)(=O)c2ccc(Br)c3ccccc23)CC1,99%
20,COc1ccccc1/C=C/C(=O)N1CCC(C(N)=O)CC1,99%
21,Cn1c(=O)c2c(-c3ccccc3Cl)n(-c3cc(Cl)ccc3O)cc2n(C)c1=O,53% (active)
22,CCCS(=O)(=O)Nc1cc(-c2cn3cccc(C)c3n2)ccc1C,59%

row,Compound,survival
1,COc1ccc(Cn2ccn(Cc3cccc(OC)c3)c(=O)c2=O)cc1,46% (active)
2,Cc1nn2c(=O)cc(COC(=O)c3cccs3)nc2s1,89%
3,O=C(Nc1cccc(C(F)(F)F)c1)C1CCN(S(=O)(=O)c2cccs2)CC1,39% (active)
4,COc1ccc(-c2noc(-c3ccc(NC4CCCC4)c([N+](=O)[O-])c3)n2)cc1OC,55%
5,Cc1ccccc1-c1noc(CCC(=O)Nc2cccc(C)c2C)n1,88%
6,COc1ccc(NC(=O)C2=CC(c3ccc4c(c3)OCO4)=NS(=O)(=O)N2C)cc1,88%
7,Cc1cc2ccccc2n1CCNC(=O)c1ccc(Br)cc1,58%
8,CCOc1cc(C2Sc3ccccc3NC3=C2C(=O)c2ccccc23)ccc1O (configuration not stated),48%
9,Clc1ccc2nc(NCc3ccccc3)c3nncn3c2c1,96%
10,CCOc1ccc(-n2c(SCC(=O)Nc3ccccc3OC)nc3c(oc4ccccc43)c2=O)cc1,69%
11,N=Nc1c(O)n(CC(=O)Nc2ccccc2)c2ccccc12,87%
12,Cc1ccc(NC(=O)Nc2cn(C)c(=O)c3ccccc23)c(Cl)c1,89%
13,O=C(CSc1nnc2ccc3ccccc3n12)Nc1ccccc1Cl,76%
14,CCOc1ccc(CCNC(=O)CCCc2nnc3n(CCCOC)c(=O)c4sccc4n23)cc1,91%
15,COc1ccc(OC)c(NC(=O)c2c(NCc3ccc(C)o3)sc3c2CCC(C)C3)c1 (configuration not stated),52% (active)
16,Cc1nc2ccccc2c(=O)n1CC(C)C,64%
17,COc1ccc(Cn2nnnc2C(C(C)C)N2CCc3ccccc32)cc1 (configuration not stated),82%
18,CC1CCCCN1C(=O)C1COc2ccccc2O1 (configuration not stated),65%
19,COc1ccc(S(=O)(=O)c2c(Nc3ccc(C)cc3)sc(C(=O)c3ccc(C)cc3)c2N)cc1,105%
20,COc1cc(CN(C(=O)COc2ccc(F)cc2)c2ccccn2)cc(OC)c1OC,81%
21,COc1ccccc1Cn1ccn(Cc2ccc(C)cc2)c(=O)c1=O,112%
